The panel holds about 83,000 compounds, 20% with a hit somewhere; the sample as a whole holds those more often.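 Note: values are percent growth. 100 is the growth of untreated cells, values between 100 and 0 indicate rising inhibition; between -100 and 0 indicates cell death.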 Values without a mark were called inactive. Active and inactive are the calls of the source. How the source made its calls: active means growth percent below 10; inactive means the rest.
Key:
Assay in all cases: NCI-60 one-dose screen, 48 h (100 = growth as untreated, 0 = no growth, -100 = all killed)
HT29 colon = conditions: 10 µM
SNB-75 CNS = conditions: 10 µM
SNB-19 CNS = conditions: 10 µM
U251 CNS = conditions: 10 µM
PC-3 prostate = conditions: 10 µM
SK-MEL-5 melanoma = conditions: 10 µM
UACC-62 melanoma = conditions: 10 µM
LOX IMVI melanoma = conditions: 10 µM
SK-MEL-28 melanoma = conditions: 10 µM
SK-MEL-2 melanoma = conditions: 10 µM
SN12C renal = conditions: 10 µM
UO-31 renal = conditions: 10 µM
TK-10 renal = conditions: 10 µM
ACHN renal = conditions: 10 µM
CAKI-1 renal = conditions: 10 µM
A498 renal = conditions: 10 µM
CCRF-CEM leukemia = conditions: 10 µM
MOLT-4 leukemia = conditions: 10 µM unless noted
HCT-15 colon = conditions: 10 µM
EKVX NSCLC = conditions: 10 µM

SMILES | growth (HT29 colon) | growth (SNB-75 CNS) [%] | growth (SNB-19 CNS) [%] | growth (U251 CNS) | growth (PC-3 prostate) | growth (SK-MEL-5 melanoma) | growth (UACC-62 melanoma) | growth (LOX IMVI melanoma) | growth (SK-MEL-28 melanoma) [%] | growth (SK-MEL-2 melanoma) | growth (SN12C renal) | growth (UO-31 renal) | growth (TK-10 renal) | growth (ACHN renal) | growth (CAKI-1 renal) | growth (A498 renal) | growth (CCRF-CEM leukemia) | growth (MOLT-4 leukemia) | growth (HCT-15 colon) [%] | growth (EKVX NSCLC) [%]
O=C1C(Cl)=C(Cl)C(Cl)(Cl)C(Cl)C1(Cl)Cl (stereo not drawn) | 99.5% | 88.9 | 108 | 103% | 101% | 106% | 98.7% | 96.2% | 114 | 100% | 88.5% | 84.5% | 98.9% | 100% | 99% | 115% | 94.9% | 94.8% |  | 
CCC(=O)Oc1ccc(/C=N/NC(N)=S)nc1 | 60.8% | 41 | 72.7 | 27.3% | 54.1% | 31% | 7.95% (active) | 18.1% | 79 | 53.2% | 32.5% | 29.7% | 86.3% | 8.62% (active) | -2.02% (active) | 52% | -0.545% (active) | 10.8% |  | 
ClCCn1c(CCl)nc2ccc(Cl)cc21 | -59.8% (active) | 20.7 | 47.9 | -67.2% (active) | -63.9% (active) | -94.9% (active) | -79.6% (active) | 2.97% (active) | 42.8 | -56% (active) | -47% (active) | -82.6% (active) | -30.6% (active) | -68.8% (active) | -28.5% (active) | 1.48% (active) | -46.8% (active) | -52.7% (active) |  | 
O=c1[nH]cc(/C=N\Nc2ccccc2)c(=O)[nH]1 | 58.8% | 102 | 103 | 69.6% | 52.1% | 57.8% | 7.82% (active) | 45.8% | 81.5 | 46.1% | 68.7% | 26% | 78% | 40.3% | 41.6% | 87.5% | 31.2% | 49.6% | 41.1 | 
Nc1nc(N)c2cc(Sc3ccc4ccccc4c3)ccc2n1 | 9.75% (active) | 53.5 | 35.7 | 27.4% | 35.6% | 23.4% | 27.3% | 21% | 61.7 | 75.3% | 27.9% | 22% | 49.5% | 28.2% | 17.3% | 58.5% | 38.2% | 18.4% |  | 
Cn1ncc2cc3c(Nc4ccc(Cl)cc4)cccc3nc21 | 78.7% | 97.2 | 99.3 | 81.2% | 79.8% | 82.1% | 98.6% | 87% | 95.8 | 99.4% | 93.7% | 62.5% | 92.9% | 90.5% | 88.6% | 75.4% | 95.5% | 89% | 88.1 | 
O=S(=O)(c1cc(Cl)ccc1O)c1cc(Cl)ccc1O | 105% | 77.1 | 91.8 | 76.7% | 80.6% | 53.5% | 31.1% | 93.5% | 87.5 | 64% | 80.4% | 71.8% | 87.5% | 84.9% | 92.1% | 59.6% | 76.2% | 90.2% |  | 
CN(CC(=O)O)c1ccc(/C=C/c2ccnc3ccccc23)cc1 | 88.6% | 90.3 | 87.9 | 80.3% | 71.2% | 93% | 72.3% | 94.8% | 100 | 89% | 85.2% | 61.7% | 98.7% | 89.1% | 92.9% | 97.1% | 66.8% | 34.4% |  | 
Cc1cc(N=C2C=CC(=[N+](C)C)C=C2)c(N)cc1N | 93.8% | 102 | 87.3 | 93.2% |  | 90% | 89.8% | 79% | 103 | 106% | 88.7% | 71.5% | 106% | 91% | 92.8% | 75.7% | 89.3% | 91.3% | 109 | 
CN(C)c1ccc(/C=C/c2ccnc3ccccc23)cc1N | 58.5% | 85.8 | 80.2 | 66.7% | 60.4% | 13.6% | 63.3% | 71.4% | 83.8 | 67.5% | 70.5% | 45.5% | 74.7% | 68.6% | 60.9% | 62.8% | 44.3% | 54.8% |  | 
O=C(NC(=S)Nc1ccccn1)c1ccccc1 | 87.5% | 74.8 | 95.4 | 94.9% | 77.9% | 93.3% | 93.1% | 94.9% | 152 | 127% | 97.1% | 93.9% | 125% | 95.1% | 82% | 70.5% | 62.2% | 93.1% |  | 74.8
COc1ccc(C(C#N)=C2C=CC(=NO)C=C2)cc1 |  | 91.6 | 111 | 53.9% | 50.4% | 80.3% | 66.3% | 59.5% | 106 |  | 95.8% | 67% | 12.9% | 78.5% | 93.6% | 114% | 29.8% | 58.4% |  | 
S=C1SCN(CCc2ccccc2)CN1CCc1ccccc1 | 95.8% | 87.5 | 105 | 91.3% | 93.6% | 89% | 94.9% | 90.9% | 92.4 | 105% | 101% | 70.6% | 82.1% | 110% | 90.5% |  | 57.3% | 76.8% |  | 
O=C(CNS(=O)(=O)Cc1ccccc1)NNc1ccccc1 | 81.5% | 76.8 | 88.3 | 82.7% | 63.2% | 47.5% | 14.9% |  | 94 | 97.1% | 75% | 35.7% | 90.6% | 36.7% | 39.8% | 108% | 45.2% | 35.4% |  | 
COc1ccc2c(c1)[nH]c1c(/C=C/c3ccccc3)nccc12 | 21.6% | 35.7 | 76.5 | 70.4% | 42.5% | 72.8% | 78.9% | 63.4% |  | 89.5% | 78.7% | 25.7% | 81.2% | 61.1% | 58.4% | 71.2% | 65% | 48% |  | 

Reference: PubChem BioAssay (NCI)
